# Reference: PubChem BioAssay (EPA / NIEHS)
# Results filed as inconclusive are left out. The source made the active and inactive calls. How the source made its calls: active means hit-call score of the fitted dose curve at least 0.9, where 1 is the maximum; inconclusive means response in the unintended direction; inactive means score below 0.9.
# Experiment: CCTE_Mundy_HCI_iCellGluta_NOG_NeuronCount: CCTE's Neurite Outgrowth Assay in iCellGluta cells for Neuron Count, Mundy Lab (AID 2284340);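 further: cells fixed about 48 h after compound addition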
# Description: CCTE_Mundy_HCI_iCellGluta_NOG is a multiplexed, cell-based-readout assay that uses iCell GlutaNeurons from FUJIFILM Cellular Dynamics, Inc. (FCDI), human glutamatergic enriched neurons derived from induced pluripotent stem (iPS) cells, with measurements taken at 50.33 hours after chemical dosing in a microplate: 96-well plate.CCTE_Mundy_HCI_iCellGluta_NOG_NeuronCount is one of four components of the CCTE_Mundy_HCI_iCellGluta_NOG assay. It measures cell viability related to number of neurons using High Content Imaging of fluorescently labelled markers.Data from the assay component CCTE_Mundy_HCI_iCellGluta_NOG_NeuronCount was analyzed at the endpoint CCTE_Mundy_HCI_iCellGluta_NOG_NeuronCount in the positive analysis fitting direction relative to DMSO as the negative control and baseline of activity. Using a type of viability reporter, loss-of-signal activity can be used to understand developmental effects.
# Exposure starts 2 hours post-plating by adding 10 ul of the working solution to 90 ul of media in the wells for a 1/10 dilution. Forty-eight hours after chemical treatment cells are fixed by direct addition of 100 ul of warm (37C) Dulbecco's phosphate buffered saline (DPBS) fixative solution containing 8% paraformaldehyde, 8% sucrose, and 0.1% of 3 mg/ml Hoechst 33342 into each well. Primary antibodies are prepared by dilution in Immunocytochemical Staining Buffer (ISB), 10X Dulbecco's PBS, 0.1% Saponin, 5% Bovine Serum Albumin, 0.5% NaN3 (Sodium Azide) and betaIII-tubulin (rabbit anti-betaIII-tubulin, 1:800) followed by Alexa Fluor-488 secondary (1:500) to label neuronal cell bodies and neurites. A Cellomics ArrayScan VTi HCS Reader is used for automated image acquisition and analysis of neurite outgrowth.
row,SMILES,outcome
1,C=CC(=O)OCC(F)(F)C(F)(F)C(F)(F)COC(=O)C=C,inactive
2,O=C(F)C1(F)C(F)(F)C(F)(F)C(F)(F)C(F)(F)C1(F)F,inactive
3,O=C(O)C(F)(F)C(F)(F)C(F)(F)OC(F)(F)F,inactive
4,O=C(O)CCC(F)(F)C(F)(F)C(F)(F)C(F)(F)C(F)(F)C(F)(F)C(F)(F)F,inactive
5,OCCCCC(F)(F)C(F)(F)C(F)(F)C(F)(F)F,inactive
6,NC(=O)C(F)(F)C(F)(F)C(F)(F)C(F)(F)C(N)=O,inactive
7,O=C(O)C(F)(F)C(F)(F)C(F)(F)OC(F)(C(F)(F)F)C(F)(F)F,inactive
8,OCCCC(F)(F)C(F)(F)C(F)(F)C(F)(F)C(F)(F)C(F)(F)C(F)(F)C(F)(F)F,inactive
9,NC(O)(C(F)(F)F)C(F)(F)F,inactive
10,CCN(CCO)S(=O)(=O)C(F)(F)C(F)(F)C(F)(F)C(F)(F)C(F)(F)C(F)(F)C(F)(F)C(F)(F)F,inactive
11,O=S(=O)(O)CCC(F)(F)C(F)(F)C(F)(F)C(F)(F)C(F)(F)C(F)(F)C(F)(F)C(F)(F)F,inactive
12,O=C(O)CCC(F)(F)C(F)(F)C(F)(F)F,inactive
13,NC(=O)C(F)(F)C(F)(F)C(F)(F)C(F)(F)C(F)(F)C(F)(F)C(F)(F)F,inactive
